PubChem BioAssay (NCATS)
Inconclusive results are not listed. Calls of active or inactive are those of the source. The call rests on the fitted dose curve; in most records, active means well fitted cell-killing curve with a large enough effect; inconclusive means small, poorly fitted or top-dose-only effect, or effect the other way; inactive means flat fitted curve, though single readings scatter.

test system: HeLa; assay: Primary qHTS to identify gynecologic anti-cancer compounds using libraries of approved drugs and bioactive compounds (AID 1345084); conditions: Gynecologic cancer cell panel viability, ATPlite luminescence, 48 h; series mostly up to 57.5 µM; activity change, negative = cytotoxicity: at the top concentration; further: nearly all actives have a fitted effect of over 55% in size
Summary of the method: (§1)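 Cells, 1,000 per well, plated 16 h, then exposed 48 h at 37 C to compounds. Viability by ATPlite luminescence after 15 min at room temperature.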
On the % scale 0 is the no-effect control and ±100 the full control effect; potency means the concentration at half of the fitted maximal effect.

Structure (SMILES)	activity change, negative = cytotoxicity	Potency
O=C(O)c1cc2cccc([N+](=O)[O-])c2[nH]1	-4.81% (inactive)	–
CC(C)c1cc(CNc2nc(Nc3cc(C4CC4)[nH]n3)cc(N3CCN(C)CC3)n2)on1	–	0.251 µM (active)
CC1(C)CC[C@]23CO[C@@]4(CCC5[C@@]6(C)CC[C@H](O[C@@H]7OC[C@H](O[C@@H]8O[C@H](CO)[C@@H](O)[C@H](O)[C@H]8O)[C@H](O)[C@H]7O[C@@H]7O[C@H](CO)[C@@H](O[C@@H]8O[C@H](CO)[C@@H](O)[C@H](O)[C@H]8O)[C@H](O)[C@H]7O)[C@@](C)(CO)C6CC[C@@]5(C)[C@]4(C)C[C@H]2OC2OCC(O)C(O)C2O)C3C1 (some centres undefined)	-27.3% [at 6.55 µM] (inactive)	–
COc1ccc(C(=O)Nc2ncc(-c3ccc(C(=O)O)cc3)s2)cc1	–	7.08 µM (active)
CC(C)c1cc(C(=O)N2CC[C@H](NC(=O)C3CC3)C2)n[nH]1	15.3% (inactive)	–
CC1=C(C(=O)O[C@@H]2O[C@H](COC3OCC(O)C(O)C3O)[C@@H](O)[C@H](O)[C@H]2O)C(C)(C)CCC1 (some centres undefined)	-6.18% [at 25.3 µM] (inactive)	–
Cc1nc(Nc2n[nH]c3c2CN(C(=O)NC(CN(C)C)c2ccccc2)C3(C)C)c2sccc2n1 (centres undefined)	–	10 µM (active)
Cc1onc(C(=O)N2CCN(C(c3ccc(Cl)cc3)c3ccc(Cl)cc3)CC2)c1[N+](=O)[O-]	-6.21% (inactive)	–
Nc1ccc(/C=C/C(=O)NCc2cc3cc(-c4ccc(C(=O)N5CCC(F)(F)CC5)cc4)cc(-c4ccc(F)cc4)c3o2)cn1	–	4.47 µM (active)
COc1ncc(Nc2ncc([C@@H](C)N3CCN(S(C)(=O)=O)CC3)cc2-c2nc(C)nc(N)n2)cc1F	-27% (inactive)	–
CCCCNc1ncc2c(-c3ccc(CN4CCN(C)CC4)cc3)cn(C3CCC(O)CC3)c2n1 (centres undefined)	–	1.78 µM (active)
COc1ccc(F)cc1-c1cc(NC(=O)[C@@H]2CCCNC2)ncc1Cl	–	0.708 µM (active)
O=S(=O)(c1ccccc1)c1cnc2c(N3CCNCC3)cccc2c1	5.82% (inactive)	–
CC[C@H](C)[C@H](NC(=O)[C@H]([C@@H](C)CC)N(C)C(C)=O)C(=O)N[C@H](C(=O)N[C@@H](CC(C)C)C(=O)[C@@]1(C)CO1)[C@@H](C)O	–	0.1 µM (active)
CC[C@]1(O)CC2CN(CCc3c([nH]c4ccccc34)[C@@](C(=O)OC)(c3cc4c(cc3OC)N(C=O)[C@H]3[C@@](O)(C(=O)OC)[C@H](OC(C)=O)[C@]5(CC)C=CCN6CC[C@]43[C@@H]65)C2)C1 (some centres undefined)	–	0.282 µM (active)
CC1(CCOC2OC(CO)C(O)C(O)C2O)CCC23OC2(C1)C(O)CC1C(C)(C(=O)O)CCCC13C (centres undefined)	-0.461% [at 25.3 µM] (inactive)	–
O=C1N=C(N2CCOCC2)CN1c1ccc(Cl)cc1	20% (inactive)	–
CC(C)c1c2cc(-c3ccnc(NC4CCC(NC5CCOCC5)CC4)n3)ccc2nn1C (centres undefined)	–	0.708 µM (active)
CC1=C(C(=O)OCc2ccccc2)C(c2ccc(-c3ccccc3)cc2)NC(=O)N1CCCCCC(=O)O (centres undefined)	7.21% (inactive)	–
COc1cc2nc(N3CCCC3)nc(NCCCCCN3CCCC3)c2cc1OC	–	25.1 µM (active)
CC(C)CCC[C@@H](C)[C@H]1CC[C@H]2[C@@H]3CC(=O)[C@H]4C[C@@H](O)CC[C@]4(C)[C@H]3CC[C@]12C	11.4% (inactive)	–
Cc1ccc(C(=O)Nc2noc3ccccc23)cc1	–	22.4 µM (active)
CCC1C(=O)OC23C=C[C@@H]4C(C(=O)O)=CO[C@H](O[C@@H]12)[C@@H]43 (some centres undefined)	10.2% (inactive)	–

test system: Hek293T; assay: as above; conditions: Gynecologic cancer cell panel viability, ATPlite luminescence, 48 h, control line for the selectivity index; series mostly up to 57.5 µM; activity change, negative = cytotoxicity: at the top concentration
Summary of the method: as §1

Structure (SMILES)	activity change, negative = cytotoxicity	Potency
O=C(O)c1cc2cccc([N+](=O)[O-])c2[nH]1	-9.35% (inactive)	–
CC(C)c1cc(CNc2nc(Nc3cc(C4CC4)[nH]n3)cc(N3CCN(C)CC3)n2)on1	–	2 µM (active)
CC(C)c1cc(C(=O)N2CC[C@H](NC(=O)C3CC3)C2)n[nH]1	5.97% (inactive)	–
CN1c2ccccc2C(=O)N2CCC3c4ccccc4NC3C21 (centres undefined)	–	5.62 µM (active)
CC1=C(C(=O)O[C@@H]2O[C@H](COC3OCC(O)C(O)C3O)[C@@H](O)[C@H](O)[C@H]2O)C(C)(C)CCC1 (some centres undefined)	-21.9% [at 25.3 µM] (inactive)	–
Cc1nc(Nc2n[nH]c3c2CN(C(=O)NC(CN(C)C)c2ccccc2)C3(C)C)c2sccc2n1 (centres undefined)	–	7.94 µM (active)
Cc1onc(C(=O)N2CCN(C(c3ccc(Cl)cc3)c3ccc(Cl)cc3)CC2)c1[N+](=O)[O-]	-15.8% (inactive)	–
Nc1ccc(/C=C/C(=O)NCc2cc3cc(-c4ccc(C(=O)N5CCC(F)(F)CC5)cc4)cc(-c4ccc(F)cc4)c3o2)cn1	–	3.98 µM (active)
COc1ncc(Nc2ncc([C@@H](C)N3CCN(S(C)(=O)=O)CC3)cc2-c2nc(C)nc(N)n2)cc1F	–	1.26 µM (active)
CCCCNc1ncc2c(-c3ccc(CN4CCN(C)CC4)cc3)cn(C3CCC(O)CC3)c2n1 (centres undefined)	-38.2% (inactive)	–
COc1ccc(F)cc1-c1cc(NC(=O)[C@@H]2CCCNC2)ncc1Cl	–	0.398 µM (active)
O=S(=O)(c1ccccc1)c1cnc2c(N3CCNCC3)cccc2c1	-1.95% (inactive)	–
CC1(CCOC2OC(CO)C(O)C(O)C2O)CCC23OC2(C1)C(O)CC1C(C)(C(=O)O)CCCC13C (centres undefined)	-1.41% [at 25.3 µM] (inactive)	–
CC(=O)NCC(=O)N1C2CCC1c1cc(Nc3ncc(C(F)(F)F)c(NC4CCC4)n3)ccc12 (centres undefined)	–	3.98 µM (active)
C[C@@H]1COCCN1c1cc(C2(S(C)(=O)=O)CC2)nc(-c2cccc3[nH]ccc23)n1	–	7.94 µM (active)
O=C(c1ccccc1)c1ccc2nc(NC(=O)c3csc(C4CCN(c5ncnc6ccsc56)CC4)n3)[nH]c2c1	–	8.91 µM (active)
CN1CCN(c2ccc(C(=O)Nc3n[nH]c4ccc(Cc5cc(F)cc(F)c5)cc34)c(NC3CCOCC3)c2)CC1	-5.91% (inactive)	–
O=C(Nc1ccc(Cl)cc1F)c1ccccc1O	–	17.8 µM (active)
O=C1N=C(N2CCOCC2)CN1c1ccc(Cl)cc1	4.17% (inactive)	–
CC1=C(C(=O)OCc2ccccc2)C(c2ccc(-c3ccccc3)cc2)NC(=O)N1CCCCCC(=O)O (centres undefined)	2.94% (inactive)	–
COc1cc2nc(N3CCCC3)nc(NCCCCCN3CCCC3)c2cc1OC	–	15.8 µM (active)
CC(C)CCC[C@@H](C)[C@H]1CC[C@H]2[C@@H]3CC(=O)[C@H]4C[C@@H](O)CC[C@]4(C)[C@H]3CC[C@]12C	2.1% (inactive)	–
CC(=O)OC1C(=O)C2(C)C(O)CC3OCC3(OC(C)=O)C2C(OC(=O)c2ccccc2)C2(O)CC(OC(=O)C(O)C(NC(=O)c3ccccc3)c3ccccc3)C(C)=C1C2(C)C (centres undefined)	-39.2% (inactive)	–
CN1CCC(Nc2nc(Nc3ccc(Oc4ccccc4)cc3)c3c(=O)[nH]cc(Br)c3n2)CC1	3.83% (inactive)	–
Cc1ccc(C(=O)Nc2noc3ccccc23)cc1	–	15.8 µM (active)
CCC1C(=O)OC23C=C[C@@H]4C(C(=O)O)=CO[C@H](O[C@@H]12)[C@@H]43 (some centres undefined)	-2.77% (inactive)	–
